# Measured values from PubChem BioAssay (NCATS).
# Several values for one entry are separate records, joined by “and”; a condition that tells them apart may be missing. Identical values can stand only once. Records with an inconclusive call do not appear. Where a call stands in place of a potency, no number is given. The source holds several records for some structures; these can differ, active in one and inactive in another. Activity calls are given as the source filed them. Unless noted, calls follow the shape of the dose curve; as a rule, active = well fitted curve in the direction sought with a large enough effect; inconclusive = small, poorly fitted or top-dose-only effect, or another doubt; inactive = no such curve, though single readings can be large; an effect the other way counts as inactive or inconclusive.
# Columns and labels:
# [1] = AP1 Signaling Pathway (AID 357; active = well fitted curve in either direction with a large enough effect, not every such curve was filed as active); settings: ME-180 AP-1-bla reporter, EGF-induced, beta-lactamase ratio, 5 h
# How it was run: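 Titration-series screen for positive or negative modulators of EC50 EGF-induced signaling in ME-180 cells carrying an AP-1-driven beta-lactamase reporter. After 5 hours at 37 degrees Celsius, CCF4 460nm/530nm emission ratio gave %Activity; AC50 values derived.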
# [2] = target: Cytochrome P450 1A2 (Homo sapiens) (UniProt P05177); test: p450-cyp1a2 (AID 410; calls by dose curve; also: potency is read from the fitted curve at half-maximal effect)
# How it was run: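 20nM CYP1A2 with 100uM Luciferin-ME (at Km) in 100mM KPO4; compound preincubated 10 min, NADPH regeneration added, 60 min at room temperature. Luciferin quantified by luminescence after detection reagent; normalized to 57 uM furafylline.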
# [3] = NFAT Signaling Pathway (AID 444; active = well fitted curve in either direction with a large enough effect, not every such curve was filed as active;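 also: carbachol stimulus at about its EC50 of 1 µM final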); settings: Jurkat NFAT-bla M1, carbachol, beta-lactamase ratio, 5 h
# How it was run: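 Jurkat cells carrying an NFAT-driven β-lactamase reporter and co-transfected muscarinic M1 receptor were treated with compound plus carbachol (1 uM final, an EC50 level) for 5 h at 37 °C. CCF4 loading followed for 1 h at RT; 460/530 nm ratio gave %activity.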
# [4] = Stat Signaling Pathway (AID 446; active = well fitted curve in either direction with a large enough effect, not every such curve was filed as active;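 also: ME-180 cervical cancer cells given 40 pM IL-6 alongside compound; SIE-controlled beta-lactamase reporter measured as 460/530 nm FRET emission ratio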); settings: ME-180 SIE beta-lactamase reporter, IL-6 stimulated, 5 h
# How it was run: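 Reporter line: ME-180 cervical carcinoma, SIE-beta-lactamase. Treatment: compound with 40 pM IL-6, 5 hrs, 37 C, in low-serum OPTI-MEM with 10 mM HEPES pH 7.3. Detection: 460/530 nm fluorescence.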
# [5] = target: Glucocorticoid receptor (Homo sapiens) (UniProt P04150); test: GR-EFC Redistribution (AID 451; calls by dose curve; also: potency is read from the fitted curve at half-maximal effect); settings: CHO-K1 GR-EFC translocation, beta-gal luminescence, 2 h
# How it was run: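 CHO-K1 cells stably expressing nuclear-localized β-gal enzyme acceptor and GR fused C-terminally to the enzyme donor fragment; ligand-driven nuclear translocation restores β-gal by complementation. Compounds titrated up to 46 uM final, 2 h at 37 °C; luminescence read.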
# [6] = target: Mitogen-activated protein kinase 10 (Mus musculus) (UniProt Q61831); test: JNK3 AlphaScreen Assay (AID 530; active = well fitted curve in either direction with a large enough effect, not every such curve was filed as active;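 also: kinase came from lysate of stimulated human HepG2 cells; signal reports phosphorylation of biotinylated GST-cJun 1-79 at Ser73 with 10 µM ATP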)
# How it was run: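 Inhibitors reduce antibody binding to phosphorylated biotin-cJun, lowering AlphaScreen luminescence. Lysates from HepG2 cells pre-activated by IL-1beta plus TNF-alpha supplied JNK3; compounds were titrated.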
# [7] = target: Guanine nucleotide-binding protein G(i) subunit alpha-1 (Homo sapiens) (UniProt P63096); test: qHTS Assay for Inhibitors of RGS12 GoLoco Motif Activity (Green Fluorophore) (AID 879);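 also: negative values mean loss of peptide binding seen as reduced polarization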
# How it was run: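 Fluorescence polarization assay: 50 nM Gαi1 with 10 nM FITC-labeled RGS12 GoLoco peptide in 10 mM Tris pH 7.5, 150 mM NaCl, 0.1 mM GDP, 0.05% NP40, 10 min at room temperature with compound.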
# [8] = qHTS Assay for Identification of Small Molecule Agonists for Thrombopoietin (TPO) Signaling Pathway (AID 917)
# How it was run: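 IL-3-dependent murine pro-B Ba/F3 cells, stably transfected with human TPO receptor and GpIIb-promoter luciferase, are incubated 24 hrs at 37 C with test compound and 26 pM TPO; luciferase signal is read after 10 min at room temperature.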
# [9] = target: Pyruvate kinase (Leishmania mexicana) (UniProt Q27686); test: qHTS Validation Assay for Inhibitors of Leishmania Mexicana Pyruvate Kinase (AID 945)
# How it was run: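 Compounds are tested as eight-point concentration series. Reactions contain 0.2 nM LmPYK E451W, 0.5 mM PEP, 0.1 mM ADP, 7 mM MgCl2 and 50 mM KCl at pH 7.2, run 1 h at room temperature, then read by PKLight luminescence.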
# [10] = target: Pyruvate kinase PKM (Homo sapiens) (UniProt P14618); test: qHTS Assay for Activators of Human Muscle Pyruvate Kinase (AID 954; active = well fitted curve in the direction sought with a large enough effect, not every such curve was filed as active)
# How it was run: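 Human PKM2 activity is measured as ATP generation, detected by luciferase-coupled luminescence. The enzyme (0.1 nM) acts on 0.5 mM PEP and 0.1 mM ADP for 1 h at ambient temperature; data are normalized to uninhibited and full-inhibition wells.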
# [11] = target: Alpha-galactosidase A (Homo sapiens) (UniProt P06280); test: Counterscreen for Glucocerebrosidase Inhibitors: qHTS Assay for Human alpha-Galactosidase at pH 4.5 (AID 992)
# How it was run: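 Quantitative HTS: compounds tested from 0.7 nM up to 77 uM against 2 nM enzyme with 80 uM 4-MU alpha-D-galactopyranoside. The 20 min room-temperature reaction is stopped with 1M NaOH/1M glycine, pH 10.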
# [12] = target: alpha-glucosidase (Oryza sativa, rice) (UniProt Q653V4); test: Counterscreen for Glucocerebrosidase Inhibitors: qHTS Assay for Rice alpha-Glucosidase at pH 5.0 (AID 997)
# How it was run: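 Rice alpha-glucosidase (4 nM final) with 400 uM 4-methylumbelliferyl-alpha-D-glucopyranoside in citrate buffer pH 5.0, 20 min at room temperature, stopped at pH 10; fluorescence 365/440 nm, compounds 0.7 nM–77 uM, AC50 from Hill fits.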
# [13] = qHTS Assay for Lipid Storage Modulators (AID 1519; calls by dose curve); settings: Drosophila S3 cells, BODIPY lipid droplet/cell ratio, laser cytometry, cells loaded with oleic acid
# How it was run: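 Cells seeded at 5,000 per well were treated with compounds over a concentration series and loaded with oleic acid (400 uM, as added). Lipid droplet fluorescence (488 nm excitation, 500-530 nm channel) was read by laser-scanning cytometry and normalized to 20 uM Triacsin C.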
# [14] = target: Ubiquitin carboxyl-terminal hydrolase 1 (Homo sapiens) (UniProt O94782); test: Inhibitors of USP1/UAF1: Pilot qHTS (AID 504865);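 also: rhodamine fluorescence freed from ubiquitin-rhodamine substrate followed over time; top concentration of the series differs between compounds; nearly all actives have a fitted effect of over 35% in size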
# How it was run: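 Enzyme-free wells gave the negative control, while test wells held 1nM USP1/UAF1 preincubated with compound for 15 min at room temperature. Ub-Rho at 150nM final started the reaction, and fluorescence at 480/540 nm was recorded kinetically.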
# [15] = target: DNA dC->dU-editing enzyme APOBEC-3G (Homo sapiens) (UniProt Q9HC16); test: qHTS for inhibitors of Vif-A3G interactions: Validation (AID 588379)
# How it was run: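 HeLa cells stably expressing Vif and A3G-eYFP, 700 cells/well, incubated overnight at 37 deg C, then exposed to compound overnight at 37 deg C. Inhibition of Vif-mediated degradation read as increased yellow fluorescence (Ex 488/Em 500-530) by laser-scanning cytometry.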
# [16] = test system: Zika virus NS2B-NS3 protease; test: Primary screen GU AMC qHTS for Zika virus inhibitors (AID 1347154); also: nearly all actives have a fitted effect of over 70% in size
# How it was run: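 Unlinked Zika NS2B hydrophilic domain/NS3 protease domain noncovalent complex (25 nM final) in 10 mM Tris-HCl pH 8.0, 0.01% Tween 20, with AMC peptide substrate. Fluorescence (ex 340, em 450 nm) change over 15 min, room temperature; percent inhibition fitted to 4-parameter Hill equation.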
# [17] = Primary qHTS for small molecule stabilizers of the endoplasmic reticulum resident proteome: Secreted ER Calcium Modulated Protein (SERCaMP) assay (AID 1508630)
# How it was run: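 GLuc-SERCaMP-expressing SH-SY5Y cells, pretreated 16 h with compound, are challenged with thapsigargin to empty ER calcium stores; after 4 h, coelenterazine is added directly to the medium and luminescence is imaged.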
# [18] = target: Glucocorticoid receptor (Homo sapiens) (UniProt P04150); test: GR-GFP Redistribution (AID 450;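 active = compounds whose dose series gives a full or clear partial fitted curve of increased nuclear translocation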; also: potency is read from the fitted curve at half-maximal effect); settings: U2OS GR-GFP nuclear translocation, laser cytometry, 2 h
# [19] = target: 3',5'-cyclic-AMP phosphodiesterase 4B (Homo sapiens) (UniProt Q07343); test: qHTS Assay for Inhibitors of PDE-IV (AID 607; active = well fitted activation curve with a large enough effect in the main read-out, with a control signal flat, not every such curve was filed as active)
# How it was run: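 Cell-based read-out of cAMP via a modified cyclic nucleotide-gated channel and membrane potential dye (535/590 nm) in HEK293 cells expressing PDE4 endogenously. Compounds tested up to 22.9 uM final; 100 uM RO 20-1724 reference.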
# [20] = measured here: cell count channel max response
# [21] = measured here: lipid channel max response
# Cytochrome P450 1A2 (Homo sapiens), sequence (P05177 whole entry, looked up): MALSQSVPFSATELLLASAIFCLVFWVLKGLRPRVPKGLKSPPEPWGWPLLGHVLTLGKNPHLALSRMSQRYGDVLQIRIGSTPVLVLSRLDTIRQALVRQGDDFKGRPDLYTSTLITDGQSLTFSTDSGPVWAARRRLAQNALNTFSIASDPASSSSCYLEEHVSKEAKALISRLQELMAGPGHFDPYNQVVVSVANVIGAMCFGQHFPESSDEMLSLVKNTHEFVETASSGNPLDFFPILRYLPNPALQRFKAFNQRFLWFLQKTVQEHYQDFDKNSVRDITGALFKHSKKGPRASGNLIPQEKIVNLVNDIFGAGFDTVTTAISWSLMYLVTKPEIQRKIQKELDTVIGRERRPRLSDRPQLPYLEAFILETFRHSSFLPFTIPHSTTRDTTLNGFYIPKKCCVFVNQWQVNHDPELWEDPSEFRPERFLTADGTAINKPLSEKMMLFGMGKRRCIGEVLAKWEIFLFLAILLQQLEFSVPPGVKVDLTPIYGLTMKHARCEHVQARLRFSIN
# Glucocorticoid receptor (Homo sapiens), sequence (P04150 whole entry, looked up, the tested form may be a part): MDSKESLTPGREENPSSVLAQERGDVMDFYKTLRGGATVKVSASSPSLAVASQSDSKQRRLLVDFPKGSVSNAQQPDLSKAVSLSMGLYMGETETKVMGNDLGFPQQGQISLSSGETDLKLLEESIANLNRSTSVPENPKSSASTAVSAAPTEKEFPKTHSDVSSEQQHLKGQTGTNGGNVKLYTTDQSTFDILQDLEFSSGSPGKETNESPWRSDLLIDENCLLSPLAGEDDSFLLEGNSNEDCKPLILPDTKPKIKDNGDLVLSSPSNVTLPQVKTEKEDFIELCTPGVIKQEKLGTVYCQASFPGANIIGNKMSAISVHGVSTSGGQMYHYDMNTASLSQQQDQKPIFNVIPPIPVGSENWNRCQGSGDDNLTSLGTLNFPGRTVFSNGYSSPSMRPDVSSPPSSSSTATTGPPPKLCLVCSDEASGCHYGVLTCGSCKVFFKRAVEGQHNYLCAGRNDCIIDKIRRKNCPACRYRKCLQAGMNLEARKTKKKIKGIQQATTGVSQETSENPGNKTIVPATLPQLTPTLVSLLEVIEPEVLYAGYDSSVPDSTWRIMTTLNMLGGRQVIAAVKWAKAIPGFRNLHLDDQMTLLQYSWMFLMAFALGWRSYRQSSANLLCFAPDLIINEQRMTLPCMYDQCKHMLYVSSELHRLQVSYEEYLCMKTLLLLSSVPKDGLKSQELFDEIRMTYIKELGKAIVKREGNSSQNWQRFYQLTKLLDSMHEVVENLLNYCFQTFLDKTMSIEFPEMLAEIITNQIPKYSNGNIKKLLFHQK
# Alpha-galactosidase A (Homo sapiens), sequence (P06280 whole entry, looked up): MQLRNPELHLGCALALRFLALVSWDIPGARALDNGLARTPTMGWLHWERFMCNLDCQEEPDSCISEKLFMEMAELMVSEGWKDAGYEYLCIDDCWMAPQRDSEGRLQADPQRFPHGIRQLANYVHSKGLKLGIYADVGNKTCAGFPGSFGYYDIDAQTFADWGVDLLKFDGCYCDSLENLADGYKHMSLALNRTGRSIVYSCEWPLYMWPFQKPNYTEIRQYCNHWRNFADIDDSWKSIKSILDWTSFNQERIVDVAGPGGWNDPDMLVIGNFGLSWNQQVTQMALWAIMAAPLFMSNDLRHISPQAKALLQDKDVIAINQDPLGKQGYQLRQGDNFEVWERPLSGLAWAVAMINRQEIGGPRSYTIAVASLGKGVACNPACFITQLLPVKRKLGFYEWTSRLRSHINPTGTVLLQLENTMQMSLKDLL
# Ubiquitin carboxyl-terminal hydrolase 1 (Homo sapiens), sequence (O94782 whole entry, looked up): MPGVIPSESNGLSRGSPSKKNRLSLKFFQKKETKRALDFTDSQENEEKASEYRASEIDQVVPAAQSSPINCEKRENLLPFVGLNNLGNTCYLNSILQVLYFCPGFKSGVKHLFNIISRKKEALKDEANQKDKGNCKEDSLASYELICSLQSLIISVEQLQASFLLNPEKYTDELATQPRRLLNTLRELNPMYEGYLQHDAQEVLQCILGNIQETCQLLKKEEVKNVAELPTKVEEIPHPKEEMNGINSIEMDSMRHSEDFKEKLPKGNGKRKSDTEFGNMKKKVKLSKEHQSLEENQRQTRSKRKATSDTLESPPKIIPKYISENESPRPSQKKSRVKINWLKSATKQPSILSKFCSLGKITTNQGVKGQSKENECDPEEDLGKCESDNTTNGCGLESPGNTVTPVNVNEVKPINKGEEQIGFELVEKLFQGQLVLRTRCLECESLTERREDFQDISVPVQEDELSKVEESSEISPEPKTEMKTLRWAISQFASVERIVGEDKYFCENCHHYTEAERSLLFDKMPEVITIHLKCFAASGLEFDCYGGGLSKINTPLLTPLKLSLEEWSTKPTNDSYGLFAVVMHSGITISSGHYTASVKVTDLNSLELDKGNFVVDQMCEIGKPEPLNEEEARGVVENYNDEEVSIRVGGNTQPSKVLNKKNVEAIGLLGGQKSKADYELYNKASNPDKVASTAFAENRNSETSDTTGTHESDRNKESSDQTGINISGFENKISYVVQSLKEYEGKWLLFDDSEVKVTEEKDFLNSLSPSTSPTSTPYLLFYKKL
# 3',5'-cyclic-AMP phosphodiesterase 4B (Homo sapiens), sequence (Q07343 whole entry, looked up): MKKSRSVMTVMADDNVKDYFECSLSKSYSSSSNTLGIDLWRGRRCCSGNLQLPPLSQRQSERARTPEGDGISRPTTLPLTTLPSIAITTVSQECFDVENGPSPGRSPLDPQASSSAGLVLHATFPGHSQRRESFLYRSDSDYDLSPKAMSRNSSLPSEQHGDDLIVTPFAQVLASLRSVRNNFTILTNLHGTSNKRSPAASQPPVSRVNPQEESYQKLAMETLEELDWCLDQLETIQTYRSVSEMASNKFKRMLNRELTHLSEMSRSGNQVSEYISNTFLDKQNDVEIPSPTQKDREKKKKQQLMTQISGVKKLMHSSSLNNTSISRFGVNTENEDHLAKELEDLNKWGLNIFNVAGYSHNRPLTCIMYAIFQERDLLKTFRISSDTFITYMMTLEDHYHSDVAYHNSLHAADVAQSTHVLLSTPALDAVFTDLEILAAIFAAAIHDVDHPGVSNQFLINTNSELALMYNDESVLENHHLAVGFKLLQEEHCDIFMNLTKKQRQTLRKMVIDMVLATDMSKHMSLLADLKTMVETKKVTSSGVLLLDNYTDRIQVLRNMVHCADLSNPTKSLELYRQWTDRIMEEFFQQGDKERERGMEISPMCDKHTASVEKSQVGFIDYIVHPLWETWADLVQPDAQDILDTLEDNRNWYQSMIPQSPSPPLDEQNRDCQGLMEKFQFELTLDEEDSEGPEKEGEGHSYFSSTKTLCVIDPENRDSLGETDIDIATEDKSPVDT
# Guanine nucleotide-binding protein G(i) subunit alpha-1 (Homo sapiens), sequence (P63096 whole entry, looked up): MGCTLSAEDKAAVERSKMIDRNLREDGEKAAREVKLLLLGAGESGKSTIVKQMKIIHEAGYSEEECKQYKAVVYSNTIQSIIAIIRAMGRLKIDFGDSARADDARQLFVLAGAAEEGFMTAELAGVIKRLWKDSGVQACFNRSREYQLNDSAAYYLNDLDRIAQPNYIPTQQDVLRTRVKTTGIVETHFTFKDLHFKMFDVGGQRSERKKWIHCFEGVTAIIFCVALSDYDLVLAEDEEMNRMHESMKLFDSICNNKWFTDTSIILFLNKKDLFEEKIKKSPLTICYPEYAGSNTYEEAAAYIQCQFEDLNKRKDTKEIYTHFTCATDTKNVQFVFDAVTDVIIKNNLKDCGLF
# Pyruvate kinase (Leishmania mexicana), sequence (Q27686 2-499 E452W): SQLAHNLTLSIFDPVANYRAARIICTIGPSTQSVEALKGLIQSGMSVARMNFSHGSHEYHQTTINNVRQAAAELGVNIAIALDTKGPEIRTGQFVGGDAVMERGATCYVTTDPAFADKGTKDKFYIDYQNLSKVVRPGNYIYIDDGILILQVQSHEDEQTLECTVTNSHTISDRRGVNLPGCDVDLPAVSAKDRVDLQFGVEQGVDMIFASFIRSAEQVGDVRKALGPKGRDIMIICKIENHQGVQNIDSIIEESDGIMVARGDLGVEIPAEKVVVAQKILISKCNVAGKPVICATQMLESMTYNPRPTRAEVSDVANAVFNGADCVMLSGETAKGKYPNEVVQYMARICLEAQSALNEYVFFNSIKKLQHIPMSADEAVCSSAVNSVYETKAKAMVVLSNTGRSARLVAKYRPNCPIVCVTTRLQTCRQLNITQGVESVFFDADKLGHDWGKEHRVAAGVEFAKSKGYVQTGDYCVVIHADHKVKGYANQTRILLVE
# Pyruvate kinase PKM (Homo sapiens), sequence (P14618 whole entry, looked up): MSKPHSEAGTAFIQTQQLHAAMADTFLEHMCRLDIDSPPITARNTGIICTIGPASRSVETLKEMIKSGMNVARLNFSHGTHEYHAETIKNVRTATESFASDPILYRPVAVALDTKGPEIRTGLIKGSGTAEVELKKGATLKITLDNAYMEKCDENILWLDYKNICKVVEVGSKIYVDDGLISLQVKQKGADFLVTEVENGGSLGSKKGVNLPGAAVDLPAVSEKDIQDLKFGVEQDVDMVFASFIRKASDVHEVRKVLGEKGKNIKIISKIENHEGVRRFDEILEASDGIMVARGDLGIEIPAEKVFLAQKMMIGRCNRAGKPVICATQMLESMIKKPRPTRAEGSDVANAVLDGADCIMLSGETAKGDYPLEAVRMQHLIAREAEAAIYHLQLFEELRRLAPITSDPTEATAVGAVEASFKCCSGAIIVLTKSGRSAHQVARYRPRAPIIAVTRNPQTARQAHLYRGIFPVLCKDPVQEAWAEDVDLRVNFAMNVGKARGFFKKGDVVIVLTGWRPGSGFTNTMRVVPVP
# DNA dC->dU-editing enzyme APOBEC-3G (Homo sapiens), sequence (Q9HC16 whole entry, looked up): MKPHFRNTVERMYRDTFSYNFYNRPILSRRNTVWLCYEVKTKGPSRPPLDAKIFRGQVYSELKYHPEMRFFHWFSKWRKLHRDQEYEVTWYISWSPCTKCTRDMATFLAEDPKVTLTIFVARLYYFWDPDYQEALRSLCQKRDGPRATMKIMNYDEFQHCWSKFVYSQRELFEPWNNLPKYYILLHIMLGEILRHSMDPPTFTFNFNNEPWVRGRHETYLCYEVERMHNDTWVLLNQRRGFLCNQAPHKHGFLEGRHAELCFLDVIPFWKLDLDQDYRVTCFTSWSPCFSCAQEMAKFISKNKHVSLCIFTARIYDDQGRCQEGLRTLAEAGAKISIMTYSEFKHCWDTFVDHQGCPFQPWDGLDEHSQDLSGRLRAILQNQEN
structure (smiles),measurement,setting,value
CC(N)=NCCCC[C@H](N)C(=O)O,"activity change, negative = inhibition",[1]; at 38 µM (top of the series),-1.14% (inactive)
same,Potency,[2],inactive and 39.8 µM (active)
same,"activity change, negative = inhibition",[3]; at 38 µM (top of the series),-3.86% (inactive)
same,"activity, negative = inhibition",[4]; at 38 µM (top of the series),-14% (inactive)
same,Potency,[5],> 46 µM (inactive)
same,Potency,[6],inactive
same,outcome,[7],inactive
same,Potency,[8],inactive
same,Potency,[9],inactive
same,outcome,[10],inactive
same,outcome,[11],inactive
same,outcome,[12],inactive
same,"activity change, negative = inhibition",[13]; at 57.5 µM (top of the series),-4.89% (inactive)
same,max response,[13]; [20],-8.18%
same,max response,[13]; [21],-10.8%
same,Potency,[14],inactive
same,Potency,[15],inactive
same,Potency,[16],inactive
same,Potency,[17],inactive
C=C[C@H](N)CCC(=O)O,"activity change, negative = inhibition",[1]; at 17.2 µM (top of the series),-1.55% (inactive)
same,"activity change, negative = inhibition",[1]; at 38 µM (top of the series),6.29% (inactive)
same,Potency,[2],inactive
same,"activity change, negative = inhibition",[3]; at 17.2 µM (top of the series),-1.05% (inactive)
same,"activity change, negative = inhibition",[3]; at 38 µM (top of the series),2.77% (inactive)
same,"activity, negative = inhibition",[4]; at 17.2 µM (top of the series),-1.55% (inactive)
same,"activity, negative = inhibition",[4]; at 38 µM (top of the series),-14.6% (inactive)
same,Potency,[18],> 46 µM (inactive) and > 20.6 µM (inactive)
same,Potency,[5],> 46 µM (inactive) and > 20.6 µM (inactive)
same,Potency,[6],inactive
same,Potency,[19],inactive
same,outcome,[7],inactive
same,Potency,[8],inactive
same,Potency,[9],inactive
same,outcome,[10],inactive
same,outcome,[11],inactive
same,outcome,[12],inactive
same,"activity change, negative = inhibition",[13]; at 25.7 µM (top of the series),-2.99% (inactive)
same,"activity change, negative = inhibition",[13]; at 57.5 µM (top of the series),-0.953% (inactive)
same,max response,[13]; [20],3.82% and -3.83%
same,max response,[13]; [21],1.97% and -5.49%
same,Potency,[14],inactive
same,Potency,[15],inactive
same,Potency,[16],inactive
same,Potency,[17],inactive
